# Vif-A3F inh = inhibitors of Vif-A3F interaction; HeLa A3F-eYFP + Vif (tagged APOBEC3F with the HIV-1 protein that degrades it), YFP fluorescence increase; Potency, µM (titrated, usually from 46.1 µM); 390,000 tested, 0.2% active; AID 602313; note: nearly all actives have a fitted effect of over 65% in size
#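 Fluorescence increase (Ex 488/Em 500-530) after overnight compound treatment at 37 deg C flags inhibition of Vif-driven A3F-eYFP loss in stable HeLa A3F-eYFP/Vif cells seeded overnight beforehand.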
# KAT2A inh = GCN5L2 (KAT2A) acetyltransferase inhibition; Potency, µM (top dose mostly 58.9 µM), actives largely listed as inhibitors; GCN5L2 HAT assay, ThioGlo1 CoA-SH fluorescence; Q92830; 390,000 tested, 0.21% active; AID 504327
# Target sequence (Q92830 whole entry, looked up): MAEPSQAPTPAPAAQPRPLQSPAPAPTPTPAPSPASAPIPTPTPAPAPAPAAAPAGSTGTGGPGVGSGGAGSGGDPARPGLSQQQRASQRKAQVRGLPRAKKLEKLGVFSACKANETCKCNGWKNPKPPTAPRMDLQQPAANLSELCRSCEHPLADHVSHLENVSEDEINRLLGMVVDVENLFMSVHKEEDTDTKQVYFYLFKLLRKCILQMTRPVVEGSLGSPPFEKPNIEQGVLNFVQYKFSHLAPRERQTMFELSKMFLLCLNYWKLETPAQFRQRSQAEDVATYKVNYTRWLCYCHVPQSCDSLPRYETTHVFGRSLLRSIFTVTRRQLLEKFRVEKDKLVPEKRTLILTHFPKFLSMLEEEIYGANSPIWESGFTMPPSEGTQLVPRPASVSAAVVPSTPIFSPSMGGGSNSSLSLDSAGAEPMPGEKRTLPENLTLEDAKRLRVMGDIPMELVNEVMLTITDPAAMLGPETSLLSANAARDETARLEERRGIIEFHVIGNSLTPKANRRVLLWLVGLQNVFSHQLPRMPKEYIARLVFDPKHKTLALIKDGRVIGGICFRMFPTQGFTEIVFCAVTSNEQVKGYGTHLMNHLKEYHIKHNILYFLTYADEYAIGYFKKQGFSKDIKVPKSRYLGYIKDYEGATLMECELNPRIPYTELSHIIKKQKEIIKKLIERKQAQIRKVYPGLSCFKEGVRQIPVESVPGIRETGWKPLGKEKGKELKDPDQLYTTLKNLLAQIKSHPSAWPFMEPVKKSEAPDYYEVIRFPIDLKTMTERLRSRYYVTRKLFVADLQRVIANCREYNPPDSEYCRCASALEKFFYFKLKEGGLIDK
#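 Fluorescence readout, Ex340nm/Em540nm: ThioGlo1 (50uM final) reacts with free CoA thiol released as 20nM GCN5L2 acetylates H3(1-25) peptide (75uM) using acetyl-CoA (70uM). Compound and enzyme sat 15 min beforehand; 20 min room-temperature reaction.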
# GoLoco inh red = inhibitors of human Gai1-RGS12 GoLoco interaction (red fluorophore); 230,000 tested, 0.44% active; Potency, µM (top dose mostly 61.6 µM), hits mostly inhibitors; Gai1:RGS12 GoLoco peptide FP, rhodamine, 10 min; P63096; active = well fitted inhibition curve with a large enough effect, not every such curve was filed as active; inactive = no such curve, though single readings can be large or run the other way; note: nearly all actives have a fitted effect of over 30% in size
# IL-2 act = IL-2 activation | IL-2 activation reporter assay, cell-based qHTS; stimulated with anti-CD3/CD4/CD28 beads; in transgenic mouse T cells | activation, % (series mostly up to about 46 µM) | 360,000 tested, 0.065% active | AID 652025; in the data active = activation above about 50%; inconclusive = mostly about 30% to 49%
#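 Unstimulated transgenic mouse T cells, 750 per well, received compound and, after 60 minutes, anti-CD3/anti-CD4 bead plus anti-CD28 stimulation. EGFP and DsRed were quantified after 18 hours.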
# Vif-A3G inh = inhibitors of Vif-APOBEC3G interaction. Q9HC16. HeLa A3G-eYFP + Vif (tagged APOBEC3G with the HIV-1 protein that degrades it), YFP fluorescence, overnight. Potency, µM (highest dose often 46.1 µM), hits mostly inhibitors. 410,000 tested, 0.076% active; note: nearly all actives have a fitted effect of over 60% in size
#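 Read-out is eYFP fluorescence (Ex 488/Em 500-530) from Vif-expressing HeLa A3G-eYFP cells; more signal means A3G escaped Vif-mediated degradation. Cells plated overnight, compound pinned in, incubated overnight at 37 deg C.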
# PKM2 activator = activators of human pyruvate kinase M2. purified PKM2, Kinase-Glo ATP luminescence, activation; response scale: 0% is enzyme alone, no compound. AID 1631. Potency, µM (titrated, usually from 57.5 µM), actives largely listed as activators. 260,000 tested, 0.34% active. P14618; note: nearly all actives have a fitted effect of over 55% in size
#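 Purified hPK-M2 (>95%) run at intermediate activity with 0.1 mM ADP and 0.5 mM PEP in 50 mM imidazole pH 7.2, KCl, MgCl2; 1 h room temperature. ATP formed read by Kinase-Glo luminescence; normalized to uninhibited and no-enzyme controls.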
# A number is an active result; - = inactive; ? = inconclusive; . = no result shown. Hits are enriched below; roughly 0.77% of the tested compounds scored in any of these assays. Unless noted, calls come from the whole dose curve; as a rule, active = well fitted curve in the direction sought with a large enough effect; inconclusive = small, poorly fitted or top-dose-only effect, or another doubt; inactive = no such curve, though single readings can be large; an effect the other way counts as inactive or inconclusive.
SMILES,Vif-A3F inh,KAT2A inh,GoLoco inh red,IL-2 act,Vif-A3G inh,PKM2 activator
COc1ccc(C(=O)NCCSc2c(C)[nH]c3ccccc23)cc1,-,-,.,.,-,.
NC(=O)c1c(NC(=O)C2COc3ccccc3O2)sc2c1CCN(Cc1ccccc1)C2 (centres undefined),?,-,-,400.7,-,-
Oc1[nH]c2ccccc2c1N=Nc1ccccc1F,?,-,-,-,?,-
COc1ccc(NS(=O)(=O)c2ccc3c(c2)oc(=O)n3C)cc1Cl,-,-,.,-,-,.
Nc1nc(SCc2ccc(Cl)cc2Cl)nc2nc3c(cc12)CCCC3,22.4µM,-,-,82.2,?,-
O=C(OCc1ccc([N+](=O)[O-])cc1)C1CC(=O)N(Cc2ccccc2)C1 (centres undefined),-,-,.,-,-,.
N#C/C(=C/c1ccc(O)c(O)c1)C(=O)OC/C=C/c1ccccc1,.,14µM,-,.,.,.
CCCCC[n+]1cccc2c3ccccc3ccc21,-,-,15.8µM,-,-,-
NC(=O)c1ccc(NCC2CCCO2)c([N+](=O)[O-])c1 (centres undefined),-,-,.,-,-,.
CCCN1CCc2c(sc(NC(=O)c3ccc(S(=O)(=O)N4CCN(C(=O)OCC)CC4)cc3)c2C(N)=O)C1,10µM,-,.,-,?,-
CC(=O)c1cccc(-c2ccnc3c2CC(C(=O)N2CCN(C)CC2)O3)c1 (centres undefined),.,.,.,-,-,.
CN(C)CCCNc1cc(N2CCN(C3CCCCC3)CC2)c2noc3c2c1C(=O)c1ccccc1-3,4.47µM,-,.,.,?,.
CCC(C)NC(=O)Nc1ccc(Br)cc1 (centres undefined),-,-,-,-,-,-
COc1ccc(N=Cc2oc3ccc4ccccc4c3c2O)cc1,7.94µM,-,-,-,8.91µM,-
COCCCNc1c2c3c(cccc3[nH]c1=O)C(=O)c1ccccc1-2,-,?,4.47µM,-,-,-
NCCC[C@@H](CC(=O)N[C@@H]1CCNC[C@H]1C(=O)N[C@H](CC(=O)N[C@@H](CCC(=O)O)CC(=O)O)Cc1ccccc1)NC(=O)C[C@H](Cc1c[nH]c2ccccc12)NC(=O)[C@@H]1CCCC[C@H]1N,.,.,20µM,.,.,.
Cc1ccccc1NC(=O)CN1C(=O)S/C(=C\c2ccc(-c3cc(C(=O)O)ccc3C)o2)C1=O,-,-,-,76.9,-,?
O=C(Cn1nnc2ccccc2c1=O)Nc1ccc2c(c1)CCC2,-,-,-,-,-,-
COc1ccc(CN2C(=O)/C(=C/c3ccc(-c4ccc(Cl)c(C(=O)O)c4)o3)SC2=S)cc1,.,-,-,.,.,?
Cc1ccc(Oc2cc([N+](=O)[O-])cc3c2C(=O)Nc2ccccc2O3)cc1,?,?,-,72,-,-
OC1=C(O)c2nc3cc(F)ccc3nc21,-,-,-,-,-,-
COc1ccccc1OCc1cc(C(=O)N2CCN(C)C(c3ccccc3)C2)no1 (centres undefined),-,-,.,-,-,-
CCOc1cc(-c2noc(CCC(=O)NC3CCCCC3)n2)ccc1OC,-,-,.,-,-,.
O=C(NCCO)/C(=C\c1cccs1)NC(=O)c1cccs1,-,-,-,-,-,-
COC(=O)C(C)Sc1n[nH]c(=S)s1 (centres undefined),-,-,-,-,-,-
SMILES,Vif-A3F inh,KAT2A inh,GoLoco inh red,IL-2 act,Vif-A3G inh,PKM2 activator
COc1ccc(C2CC(=O)C3=C(C2)Nc2ccccc2N(C(=O)CCC(=O)O)C3c2ccc(F)cc2)cc1 (centres undefined),-,?,5.62µM,-,-,-
COc1ccc(-c2ccc3c(N)c(C(=O)Nc4ccc(C(F)(F)F)cc4)sc3n2)cc1OC,-,-,.,.,-,.
COc1ccc(C(=O)OC(C)CN2CCOCC2)cc1 (centres undefined),-,-,.,-,-,.
O=C(O)CC(Sc1n[nH]c(=S)s1)C(=O)O (centres undefined),-,32µM,-,-,-,-
Nc1nc(SCc2ccccc2Cl)nc2nc3c(cc12)CCCC3,?,-,-,-,?,-
CC(=O)Nc1sc2c(c1-c1nc3ccccc3s1)CCN(C(C)C)C2,11.2µM,-,-,-,11.2µM,-
COc1ccc(/C=C(/NC(=O)c2ccccc2)C(=O)NCC2CCCO2)cc1 (centres undefined),-,-,.,-,-,.
ClC(Cl)Cl,.,-,15.8µM,.,.,.
COc1ccc(OCc2nnc(SCC(=O)NC3CC3)n2C)cc1,-,-,.,-,-,-
CC(C)(C)c1ccc(S(=O)(=O)Nc2ccc3c(c2)COC3=O)cc1,-,-,-,-,-,-
CCC(C(=O)O)C1CCC(C)C(C(C)C(O)C(C)C(=O)C(CC)C2OC3(C=CC(O)[C@@]4(CC[C@](C)(C5CC[C@@](O)(CC)C(C)O5)O4)O3)C(C)CC2C)O1 (some centres undefined),.,-,28.2µM,.,.,.
O=C(NC1CC1)c1cccc2c1C(=O)c1ccc(N3CCC(Cc4ccccc4)CC3)cc1S2(=O)=O,22.4µM,-,.,-,?,.
Cc1cccc(NC(=O)N2CC=C(c3c[nH]c4ccccc34)CC2)c1C,11.2µM,-,.,.,?,.
Cc1c(N=N/C(C(=O)Nc2ccccc2)=C(/O)c2ccccc2)c(=O)n(-c2ccccc2)n1C,10µM,-,-,-,-,-
Cc1[nH]c2ccccc2c1/C=C/c1ccc2ccccc2n1,.,.,.,.,11.2µM,.
Cc1cc(C)cc(OCCNS(=O)(=O)c2cccs2)c1,?,-,-,-,-,-
Cc1cc(SCC(=O)c2cccs2)nc2ccccc12,11.2µM,-,-,-,?,-
Cc1ccc(C)c(CSCC(=O)NCc2cccs2)c1,-,-,-,-,-,-
COc1cccc(CNS(=O)(=O)c2ccc3c(c2)NC(=O)CS3)c1,-,-,.,-,-,.
Nc1ccccc1C=C1Cc2ccccc2C1=O,6.3µM,.,.,-,?,.
Cc1nnc2sc(-c3ccc(NC(=O)c4ccc(-c5ccc(Cl)cc5Cl)o4)cc3)nn12,-,.,.,-,-,.
CCCCC(=Nc1ccc(N)cc1)C1=C(O)C(C(=O)OC)C(C)(C)CC1=O (centres undefined),-,-,25µM,-,-,-
COc1ccc(S(=O)(=O)N(C)c2ccc(C(=O)NCC3CCCO3)cc2)cc1OC (centres undefined),-,-,.,-,-,-
Cc1c(C(=O)OC(C)C(=O)N(C)Cc2ccccc2)oc2ccccc12 (centres undefined),-,-,.,-,-,.
CCN1CCc2c(sc(NC(=O)CSc3ccccc3)c2-c2nc3ccccc3s2)C1,?,-,.,.,?,.
SMILES,Vif-A3F inh,KAT2A inh,GoLoco inh red,IL-2 act,Vif-A3G inh,PKM2 activator
O=C1Nc2ccccc2Oc2cc(Oc3ccc(Cl)cc3)ccc21,-,-,.,.,-,.
CC1CCCCC1NC(=O)c1nn(C)c(=O)c2ccccc12 (centres undefined),-,-,-,-,-,-
COc1ccc(NC(=O)CSc2n[nH]c(N)n2)c([N+](=O)[O-])c1,-,-,-,-,-,14µM
CC[C@@H](C(=O)[C@@H](C)[C@@H](O)[C@H](C)CCc1ccc(C)c(O)c1C(=O)O)[C@H]1O[C@](CC)([C@H]2CC[C@](O)(CC)[C@H](C)O2)C[C@@H]1C,-,?,.,-,-,-
CN(C)C(=O)c1cn(-c2ccccc2)nc1-c1cc2ccccc2o1,-,-,-,-,-,-
CCOC(=O)c1cc(-c2ccccc2)sc1NC(=O)C(C)(C)C,-,-,-,-,-,-

# Screening results: PubChem BioAssay, National Center for Advancing Translational Sciences (NCATS)
